High-throughput results from PubChem BioAssay.
Most compounds without a hit are left out; they make up all but 3.2% or so of the library.
CHT inh – inhibitors of human choline transporter CHT | High affinity choline transporter 1 (Homo sapiens), Q9GZV3 | CHT-expressing cells, membrane potential dye, choline response; hits give low values | B-score at 10 µM | 0.86% of 310,000 active | AID 488975, 2010;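 active means B-score over 3 SD under the library average, and starting fluorescence ratio not unusually high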;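 further: choline stimulus applied at its EC90 after an EC20 pre-addition; B-score computed on integrated fluorescence ratio after choline addition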
ANO1 activ – TMEM16A chloride channel activators or potentiators, primary screen, cell-based, HTS. 0.3% of 340,000 active. Anoctamin-1 (Mus musculus), Q8BHY3. B-score at 10 µM. HEK293 TMEM16A/YFP-H148Q/I152L, iodide quench fluorescence; hits give low values;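 active means fluorescence-ratio B-score plate-corrected deviation score at least 3 library SD below zero, with starting fluorescence score within 5 deviations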;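 further: channel opened by trigger with iodide after compound preincubation; score built on the fluorescence ratio of max minus min over baseline; more negative score means more quench and so TMEM16A activation or potentiation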
Target sequence (Q8BHY3 whole entry, looked up): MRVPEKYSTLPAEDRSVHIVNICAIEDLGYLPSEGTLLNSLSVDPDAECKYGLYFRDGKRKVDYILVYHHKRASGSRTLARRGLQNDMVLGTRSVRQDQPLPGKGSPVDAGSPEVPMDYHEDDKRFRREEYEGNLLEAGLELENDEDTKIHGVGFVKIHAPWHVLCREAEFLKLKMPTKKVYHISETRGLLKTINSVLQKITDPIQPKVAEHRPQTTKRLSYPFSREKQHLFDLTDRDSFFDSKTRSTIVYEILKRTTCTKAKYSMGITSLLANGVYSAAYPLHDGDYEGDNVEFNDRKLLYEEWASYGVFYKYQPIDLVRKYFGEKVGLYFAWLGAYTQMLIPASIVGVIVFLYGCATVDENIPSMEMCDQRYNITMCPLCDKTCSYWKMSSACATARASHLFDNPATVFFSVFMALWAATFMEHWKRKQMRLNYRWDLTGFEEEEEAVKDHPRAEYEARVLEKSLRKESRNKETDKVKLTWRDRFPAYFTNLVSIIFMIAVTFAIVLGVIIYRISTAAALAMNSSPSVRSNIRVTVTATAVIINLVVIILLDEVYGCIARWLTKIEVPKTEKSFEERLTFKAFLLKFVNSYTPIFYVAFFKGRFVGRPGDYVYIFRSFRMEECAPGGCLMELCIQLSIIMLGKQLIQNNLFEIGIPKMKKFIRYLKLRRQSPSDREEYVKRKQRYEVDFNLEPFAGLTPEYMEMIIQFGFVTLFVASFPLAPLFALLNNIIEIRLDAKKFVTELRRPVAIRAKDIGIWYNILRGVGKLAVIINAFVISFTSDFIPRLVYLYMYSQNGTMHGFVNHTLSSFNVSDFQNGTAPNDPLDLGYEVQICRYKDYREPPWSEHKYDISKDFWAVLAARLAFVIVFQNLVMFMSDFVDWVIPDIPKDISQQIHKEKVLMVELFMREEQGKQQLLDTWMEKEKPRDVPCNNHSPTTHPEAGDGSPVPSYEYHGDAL
CHT PAM – CHT positive allosteric modulators, primary screen, cell-based, membrane potential dye, choline EC20. High affinity choline transporter 1 (Homo sapiens), Q9GZV3. CHT-expressing cells; hits give high values; LV-AA mutant CHT in HEK293 cells. B-score at 10 µM. 0.49% of 310,000 active;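 active means initial fluorescence not abnormally high and integrated response B-score, plate-corrected, over 3 SD above library mean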
HDAC3 inhib – HDAC3 deacetylase inhibitors, primary screen, biochemical, fluorescence, cell-free homogeneous | recombinant HDAC3, fluorogenic peptide/trypsin coupled | inhibition, % at 8.3 µM | 0.15% of 320,000 active | AID 2718, 2010; in the data active means inhibition above about 26%, passing the limit was not always enough
PHOSPHO1 block – PubChem AID 1565 | recombinant PHOSPHO1, absorbance phosphatase assay | 1.1% of 290,000 active | inhibition, % at 13.3 µM | Phosphoethanolamine/phosphocholine phosphatase (Homo sapiens), Q8TCT1; in the data active means inhibition above about 60%
TMEM16A inh – TMEM16A chloride channel inhibitors, primary screen, cell-based, HTS | Anoctamin-1 (Mus musculus), Q8BHY3 | HEK293 TMEM16A/YFP iodide influx fluorescence, ionomycin | normalized B-score (activity score, 25-100; higher = stronger inhibition) at 10 µM | 1.2% of 310,000 active | AID 588511, 2011;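 active means ratio plate-corrected score three or more library SD toward inhibition, starting fluorescence score within five deviations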;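 further: score derived from kinetic fluorescence span divided by baseline fluorescence per well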
TMEM16A reconf – TMEM16A chloride channel inhibitors, confirmation, cell-based, re-confirmation | shares compounds with TMEM16A inh | HEK293 TMEM16A/YFP-H148Q, iodide quench fluorescence; ionomycin added to raise cell calcium | inhibition, % at 10 µM | 39% of 2,300 active;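 active means mean duplicate percent inhibition, scaled so buffer wells are 0 and the reference blocker 100, over three buffer SD above buffer mean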
TMEM16A Ca cntr – calcium mobilization in TMEM16A/YFP HEK293 cells, confirmation, counter-screen for TMEM16A inhibitor project | calcium response (% of ionomycin), % at 10 µM | Fluo4 calcium mobilization | AID 652231, 2013 | 2% of 2,300 active | shares compounds with TMEM16A inh;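 active means duplicate-averaged calcium signal over 20% of the ionomycin maximum, relative to buffer baseline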;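 further: each well's signal is peak minus trough fluorescence divided by its pre-addition baseline; 0% = buffer wells and 100% = ionomycin wells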
Parental YFP cnt – iodide YFP quench changes in parental YFP-HEK293, counter-screen for TMEM16A inhibitor project, cell-based. AID 652233, 2013. ionomycin. 2,300 tested, under 10 active. YFP ratio F(max-min)/F0 at 10 µM. shares compounds with TMEM16A inh;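 active means yellow fluorescent protein signal ratio exceeding the buffer control mean by over 5 SD of those controls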;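 further: ratio is mean of duplicate wells from kinetic YFP trace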
ClC-1 inh – ClC-1 chloride channel inhibition, selectivity assay for TMEM16A inhibitor project, cell-based, voltage-dependent ClC-1 | shares compounds with TMEM16A inh | CHO ClC-1-YFP, iodide influx fluorescence quench; iodide control reads 0, buffer control 100 | ratio percent, % at 10 µM | 2,300 tested, under 10 active | AID 652236, 2013;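 active means duplicate-mean ratio percent above the mean of iodide-only control wells, which defines zero, plus 5 of their SD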;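 further: higher percent means stronger block of ClC-1 iodide influx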
The depositor's hits bear a star; i = inactive; nt = no result shown.

SMILES | CHT inh | ANO1 activ | CHT PAM | HDAC3 inhib | PHOSPHO1 block | TMEM16A inh | TMEM16A reconf | TMEM16A Ca cntr | Parental YFP cnt | ClC-1 inh
COC(=O)[C@@]1(C#N)[C@@H]2C=CC(C(C)=O)=CN2[C@@H](C(N)=O)[C@@H]1c1ccc(F)cc1 | i | i | i | 2 | 25 | i | nt | nt | nt | nt
CC[n+]1c(/C=C/C=C/c2ccc(N(C)C)cc2)sc2ccccc21 | i | i | i | 1 | 15 | 25* | 40%* | i | -0.93 | -1
CCCCCCC[n+]1ccc(-c2cc[n+](CCCCCCC)cc2)cc1 | i | i | i | 3 | 48 | i | nt | nt | nt | nt
O=c1[nH]c(=S)n(CCC2=CCCCC2)c(O)c1C=NC1CCN(Cc2ccccc2)CC1 | i | i | i | 0 | -32 | 100* | i | i | -1.2 | -16
CCc1ccc2nc(N3CCC(C(=O)N4CCC5(CC4)OCCO5)CC3)sc2c1 | i | i | i | 1 | -3 | 100* | i | 21%* | -1.1 | 6
Cc1ccc(N(C)C(=O)Oc2ccc(C(=O)c3ccc(Cl)cc3)cc2)cc1 | i | i | i | -1 | 0 | 25* | i | i | -1.1 | -4
CC(=O)c1cn(Cc2ccccc2C#N)c2ccccc12 | i | i | i | -7 | 23 | 25* | i | i | -0.98 | -20
COc1cc2c(cc1O)C[C@H]1NCCc3cc4c(c-2c31)OCO4 | i | i | i | -14 | 57 | i | nt | nt | nt | nt
O=C(O)COc1ccc(Cl)cc1Cl | i | i | i | nt | nt | i | nt | nt | nt | nt
CCOc1ccc(-n2c(O)c(C=Nc3ccc(N(CC)CC)cc3)c(=O)[nH]c2=O)cc1 | i | i | i | -5 | -4 | i | 28%* | i | -0.68 | -10
Oc1c(Cl)c(Cl)c(Cl)c(Cl)c1Cl | i | i | i | 5 | nt | 100* | 17%* | i | -0.75 | -20
CCN(CC)c1ccc(N=Cc2c(O)n(-c3ccccc3)c(=O)[nH]c2=O)cc1 | i | i | i | 14 | 8 | i | i | i | -0.93 | -13
O=C(c1ccc(C(F)(F)F)cc1)C1CCCN(Cc2ccncc2)C1 (stereo unspecified) | i | i | i | -3 | 25 | 25* | i | i | -1.1 | -10
COC(=O)C1=C(c2cccc(C#N)c2)C[C@@H]2CC[C@H]1N2C(=O)NCc1ccco1 | nt | i | nt | 4 | nt | nt | nt | nt | nt | nt
Cc1ccc(N)cc1C | nt | i | nt | nt | nt | nt | nt | nt | nt | nt
CN1CCN(c2ccc([N+](=O)[O-])c(N)c2)CC1 | i | i | i | 6 | -2 | i | nt | nt | nt | nt
Oc1cc(Cl)ccc1Oc1ccc(Cl)cc1Cl | -5* | i | i | 9 | nt | 100* | 70%* | i | -0.96 | -19
